MITF primary – MITF inhibitors, primary screen, biochemical, AlphaScreen, human; 650,000 compounds, 0.91% hits; Microphthalmia-associated transcription factor (Homo sapiens), O75030; inhibition, % at 2.6 µM; AlphaScreen MITF homodimerization, bead proximity signal; in the data active = inhibition above about 50%;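 note: 0% = vehicle wells with protein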
Target sequence (O75030 whole entry, looked up): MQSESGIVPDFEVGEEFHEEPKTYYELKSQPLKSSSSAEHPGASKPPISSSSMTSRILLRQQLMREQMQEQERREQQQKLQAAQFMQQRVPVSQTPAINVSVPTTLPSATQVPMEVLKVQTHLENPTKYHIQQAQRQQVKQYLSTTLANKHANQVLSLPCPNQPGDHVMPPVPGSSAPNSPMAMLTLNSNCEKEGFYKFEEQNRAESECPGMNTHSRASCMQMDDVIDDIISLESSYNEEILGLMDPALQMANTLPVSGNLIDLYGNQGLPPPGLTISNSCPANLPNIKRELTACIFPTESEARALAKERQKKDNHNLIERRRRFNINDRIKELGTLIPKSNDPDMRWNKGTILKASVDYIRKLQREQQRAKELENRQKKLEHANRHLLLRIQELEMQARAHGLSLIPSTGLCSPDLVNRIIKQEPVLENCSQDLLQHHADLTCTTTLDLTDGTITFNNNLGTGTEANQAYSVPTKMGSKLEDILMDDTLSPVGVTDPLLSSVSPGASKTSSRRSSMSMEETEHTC
FBW7 activator – FBW7 E3 ligase activators, primary screen, biochemical, AlphaScreen, human; normalized activity (activation), % at 26.1 µM; F-box/WD repeat-containing protein 7 (Homo sapiens), Q969H0; AID 1259310, 2017; AlphaScreen FBW7–phospho-cyclin E peptide binding, activator screen; 650,000 compounds, 0.13% hits; in the data active = normalized activity above about 1.9%;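 note: purified mutant Fbw7 with reduced substrate affinity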
TEAD-YAP block – TEAD-YAP interaction inhibition, primary screen, TEAD-YAP interaction inhibitor project, luminescence, HEK-TIYL cells; TEAD-Gal4/YAP UAS-luciferase luminescence; inhibition, % at 9.12 µM; 640,000 compounds, 1.4% hits; AID 1259422, 2018; in the data active = inhibition above about 32%;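 note: 0% = median of test compound wells and 100% = reference inhibitor wells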
GPR151 activ – activators of human GPR151, primary screen, cell-based, PathHunter beta-arrestin, luminescence; 650,000 compounds, 1% hits; activation, % at 11.2 µM; AID 1508602, 2020; PathHunter beta-arrestin GPR151 cells; G-protein coupled receptor 151 (Homo sapiens), Q8TDV0; in the data active = activation above about 4.9%;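 note: 0% = median of compound wells and 100% = cells with positive control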
Numbers without * were called inactive. The list is not random: actives were taken first. Their share in the collection is about 3.5%.

Screening O=C(c1cc(Cc2ccccc2)no1)N1CCSCC1 returned MITF primary -8, FBW7 activator 0, TEAD-YAP block -1 and GPR151 activ 0.
`CC(=O)c1ccc(N=Nc2ccc(O)c(C=O)c2)cc1` gave MITF primary -16, FBW7 activator 0, TEAD-YAP block 90* and GPR151 activ -4.
Screening CCOC(=O)CCS(=O)(=O)c1ccc2ccccc2c1 returned MITF primary 17, FBW7 activator 0, TEAD-YAP block 7 and GPR151 activ 2.
`COc1cccc(C2C(C#N)=C(N)Oc3n[nH]c(-c4ccc5ccccc5c4)c32)c1` (centres undefined) gave MITF primary -3, FBW7 activator -1, TEAD-YAP block -2 and GPR151 activ 1.
`COc1ccc(C(=O)NCc2ccccc2)cc1I` gave MITF primary -3, FBW7 activator 0, TEAD-YAP block -6 and GPR151 activ 0.
`CC1CCN(S(=O)(=O)c2cccc(C(=O)Nc3ccccc3C(=O)Nc3ccccc3)c2)CC1` gave MITF primary -13, FBW7 activator 0, TEAD-YAP block -1 and GPR151 activ -1.
Screening O=C(N/N=C/c1ccccc1O)c1n[nH]c2c1CCCC2 returned MITF primary 4, FBW7 activator -2, TEAD-YAP block 33* and GPR151 activ -3.
O=C(CC1CCCC1)NCC1CCC2(CCN(C(=O)c3ccc(F)cc3)CC2)O1 (centres undefined) was read as MITF primary 25, FBW7 activator 2.0*, TEAD-YAP block 12 and GPR151 activ 1.
For COc1ccc(CNc2cc(C)nc(Nc3ccc(N4CCOCC4)cc3)n2)cc1 the results were MITF primary 8, FBW7 activator 0, TEAD-YAP block 37* and GPR151 activ 2.
Screening NC(=O)c1ccccc1Nc1cc(NC(=O)Cc2ccc(F)cc2)ncc1C(F)(F)F returned MITF primary 18, FBW7 activator 0, TEAD-YAP block 95* and GPR151 activ 2.
`CCOc1ccc(N2C(=O)/C(=C/c3ccc(O)c(OC)c3)C(=O)NC2=S)cc1` gave MITF primary 21, FBW7 activator 0, TEAD-YAP block 3 and GPR151 activ -1.
O=C(Nc1ccc(Cl)cn1)c1ccccc1[N+](=O)[O-] was read as MITF primary -8, FBW7 activator 0, TEAD-YAP block 43* and GPR151 activ 0.
`CC1=Nc2ccccc2/C1=C/c1nc(-c2ccc(F)cc2)oc1O` gave MITF primary -21, FBW7 activator 0, TEAD-YAP block -11 and GPR151 activ -2.
For O=C(Cc1c(F)cccc1Cl)N1CCC(c2cccnc2)CC1 the results were MITF primary 4, FBW7 activator 0, TEAD-YAP block 5 and GPR151 activ 1.
For CC1=NN(c2ccccc2)C(=O)/C1=C(/c1ccccc1)N1CCOCC1 the results were MITF primary -5, FBW7 activator 0, TEAD-YAP block 40* and GPR151 activ 1.
For Cc1nonc1C(=O)NCC1Cc2c(F)ccc(-c3ccc(C(=O)C4CC4)cc3)c2O1 (centres undefined) the results were MITF primary -14, FBW7 activator 0, TEAD-YAP block 63* and GPR151 activ -1.
Screening COc1ccc(C2CC(c3c(-c4ccccc4)c4cc(Br)ccc4[nH]c3=O)=NN2C(C)=O)cc1 (centres undefined) returned MITF primary 2, FBW7 activator 0, TEAD-YAP block 16 and GPR151 activ 2.
CC(C)(C)C(=O)Nc1ccc(NC(=O)c2cccs2)nc1 was read as MITF primary 4, FBW7 activator 0, TEAD-YAP block 94* and GPR151 activ -4.
Screening COc1cc(OC)cc(C(=O)ON=C2C=CC(=O)C=C2)c1 returned MITF primary 3, FBW7 activator 0, TEAD-YAP block -23 and GPR151 activ 0.
`Cc1cccc(OC(=O)c2nc(S(C)(=O)=O)ncc2Cl)c1C` gave MITF primary 15, FBW7 activator 0, TEAD-YAP block 56* and GPR151 activ 0.
`COc1cc(C2C(C#N)=C(N)Oc3c2ccc2ccccc32)cc(Br)c1O` (centres undefined) gave MITF primary 10, FBW7 activator 0, TEAD-YAP block 64* and GPR151 activ -1.
For Cc1cccc(Nc2ncc([N+](=O)[O-])c(Nc3cccc(C)c3)n2)c1 the results were MITF primary 6, FBW7 activator 0, TEAD-YAP block 13 and GPR151 activ 1.

Assay outcomes: PubChem BioAssay, The Scripps Research Institute Molecular Screening Center
